Test results taken from PubChem BioAssay AID1578 (Sanford-Burnham Center for Chemical Genomics, 2009).
About 3,000 (1%) of roughly 290,000 compounds were called active. The entries come from a sample that favours actives as a whole. A number with no mark means an inactive call. Rule as the data show it: active = inhibition mostly above about 36% (no sharp cut-off); inactive = mostly below about 34%.

Assay: NOD1 signaling inhibitors, primary screen, cell-based, luminescence, uHTS (AID 1578);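 also: HEK-293T reporter cells stimulated with the NOD1 agonist gamma-tri-DAP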
Details: NOD1-driven NF-kB luciferase reporter cells, at 4 µM, active compounds read high

| Compound | inhibition |
| --- | --- |
| Clc1cccc(CN2CCc3c([nH]c4ccccc34)C2)c1 | 73.3% (active) |
| CCn1c(C)c(C(C)=O)cc(C#N)c1=O | -4.6% |
| O=C(O)COc1ccc(Br)cc1C(c1c(C(=O)O)[nH]c2ccccc12)c1c(C(=O)O)[nH]c2ccccc12 | -18.7% |
| Cc1ccc2c(c1)C(c1ccc(F)cc1)N(C(=O)c1ccc(S(=O)(=O)N(C)C)cc1)CC(=O)N2 (stereo not drawn) | 3.7% |
| CCOc1cc(C2Nc3ccccc3NC3=C2C(=O)CC(C)(C)C3)ccc1O (stereo not drawn) | -14.4% |
| CCOc1ccc(/C=C2\SC(=S)NC2=O)cc1OC | -40.1% |
| COc1cc(-c2noc(C)c2-c2ccc(N(C)C)nc2)cc(OC)c1OC | 62% (active) |
| CN(Cc1ccccc1F)c1ncnc2sccc12 | -28.7% |
| Cc1ccc(/C=N/NC(=O)CNC(=O)c2ccc(S(=O)(=O)N3CCCC3)cc2)o1 | -10.1% |
| COc1cccc2c1OC1(C)CC2NC(=O)N1c1cccc(C(=O)N2CCN(c3ccccn3)CC2)c1 (stereo not drawn) | -17.8% |
| CC[n+]1c(/C=C/c2ccc(N(C)C)cc2)ccc2ccccc21 | 0.8% |
| COc1cc2ccc(=O)oc2c(CC=C(C)C)c1OC | -5.1% |
| CCCn1c(N)c(Sc2ccccc2)c(=O)n(CCC)c1=O | 17.2% |
| Oc1ccc(N=Nc2ccc3c(c2)OCCO3)c(O)c1 | -2.2% |
| O=C1/C(=C\c2ccccc2)CCc2c1[nH]c1ccccc21 | -31.1% |
| O=S(=O)(N/N=C\c1c(F)cccc1Cl)c1ccc(Cl)cc1 | -0.4% |
| CCOC(=O)CNc1cccc(C(F)(F)F)c1 | -35.5% |
| CCOc1ccc(CN2CCC(Cc3ccccc3)CC2)cc1 | -22.4% |
| CN(C)c1ccc(/C=C2\SC(=O)N(CCc3nnc(N)s3)C2=O)cc1 | 68% (active) |
| CC1CCCCC1NC(=O)CCn1ccc2cc(S(=O)(=O)N3CCCC3)ccc21 (stereo not drawn) | 13.3% |
| COc1ccc(OC)c(-n2c(-c3cccc(C)c3)n[nH]c2=S)c1 | -42.7% |
| CCc1ccnc(NC(=O)NS(=O)(=O)c2ccc(C)cc2)c1 | -11.9% |
| O=C(Nc1ccc(S(=O)(=O)N2CCCCC2)cc1)c1ccncc1 | 9.7% |
| O=C(NCC(=O)N(c1ccc(Cl)cc1)C(C(=O)NC1CCCC1)c1ccncc1)c1ccco1 (stereo not drawn) | -13.1% |
| Cc1ccc2c(Cl)cc(Cl)c(OCC(=O)N(C(C)C)C(C)C)c2n1 | -3.8% |

| Compound | inhibition |
| --- | --- |
| CCCn1c(N)c(C(c2ccc(OC)cc2)N2CCN(c3ccccc3)CC2)c(=O)[nH]c1=O (stereo not drawn) | 10% |
| Fc1cccc(CNc2ncnc3cc(Cl)ccc23)c1F | 0.2% |
| COc1ccc2sc(NC(=O)CC(C)C)nc2c1 | -66.7% |
| CCO[C@H]1OC(C(=O)NC2CC2)=C[C@@H](c2ccc(C(F)(F)F)cc2)[C@@H]1CCCO | 1.4% |
| O=c1c2ccccc2cnn1Cc1ccc(Br)cc1F | -29.7% |
| CCc1c(O)nc(SCC(=O)Nc2ccccc2C)n(-c2ccc(C)cc2)c1=O | -22.6% |
| O=C(Cc1cccs1)Nc1nc2c(ccc3ccccc32)s1 | 35.8% (active) |
| COC(=O)c1sc(SC)c(S(=O)(=O)C(C)C)c1N/N=C(\C#N)S(=O)(=O)c1ccccn1 | -7.4% |
| Cc1nc(N2CCN(c3ccccn3)CC2)c2c(C)c(C(=O)Nc3ccc(F)cc3Cl)sc2n1 | 6.8% |
| CC(C)=NOc1cc(NC(=O)CCl)cc([N+](=O)[O-])c1 | 89.5% (active) |
| O=C1CCc2cc(S(=O)(=O)N3CCC(C(=O)NCc4ccccn4)CC3)ccc2N1 | -15.8% |
| CC1CCc2nc(NC(=O)CCSc3ccccc3)sc2C1 (stereo not drawn) | -19.7% |
| Cc1cccc(NC(=S)NNC(=S)NC2CCCCC2)c1C | -15.3% |
| O=C1CSC(c2cn(-c3ccccc3)nc2-c2cc3ccccc3oc2=O)N1Cc1ccco1 (stereo not drawn) | 3.1% |
| CCOc1ccc(/C(O)=C2/C(=O)C(=O)N(c3ncccn3)C2c2ccc(C)cc2)cc1 (stereo not drawn) | -0.8% |
| COc1ccc(OC)c(S(=O)(=O)N/N=C\c2c[nH]c3ccccc23)c1 | 30.3% |
| Cc1cc(=O)n2[nH]c(C)c(-c3ccccc3)c2n1 | -4.2% |
| CSC1=N/C(=C\c2ccccc2Cl)C(=O)N1N(C)C | 0.8% |
| COc1ccc(-n2cc(CNC3CCC(O)CC3)c(-c3cccc(F)c3)n2)cc1 (stereo not drawn) | 51.1% (active) |
| CCS(=O)(=O)N1CCN(c2ncnc3sc(C)c(C)c23)CC1 | -20% |
| CC(C)(C)c1ccc(C(=O)N/N=C/c2cccc(Cl)c2)cc1 | 72.3% (active) |
| COC(=O)c1cc(-c2ccc(F)cc2)n(-c2ccccc2)n1 | -3.9% |
| COc1cccc(C(=O)N/N=C/C(Br)=C/c2ccccc2)c1 | 63.6% (active) |
| CCCCn1c(=O)[nH]c(=O)c2c1nc(Cn1ncc(Cl)c(Cl)c1=O)n2CCC | 85% (active) |
| O=C(CCN1C(=O)c2ccccc2C1=O)N1CCOCC1 | -25.4% |

| Compound | inhibition |
| --- | --- |
| Cc1ccc(C)c(NC(=O)CSc2nnc([C@@H]3CCCN3C(=O)OC(C)(C)C)o2)c1 | 9.1% |
| Cc1ccc(C2=[N+]([O-])C3(CCCCC/C3=N\O)N(O)C2(C)C)o1 (stereo not drawn) | 14.4% |
| O=C(CCl)N(C/C=C/c1ccccc1)c1ccc2c(c1)OCCO2 | 54.1% (active) |
| Cc1cc2oc(=O)cc(Cn3ccnc3)c2cc1Cl | 0.9% |
| COC(=O)c1ccc(CN2C(=O)NC3(CCC(C)CC3)C2=O)cc1 (stereo not drawn) | -51.8% |
| CC(OC(=O)c1ccco1)C(=O)NC1CCCC1 (stereo not drawn) | -27.9% |
| CCCCC(=O)OCC(=O)c1ccc(OCC)cc1 | 31.2% (active) |
| COc1ccc(-c2nnn(CC(=O)c3ccccc3)n2)cc1OC | -8.9% |
| Cc1cc(C)cc(NC(=O)C[n+]2ccccc2)c1 | 45.4% |
| Cn1c(SCC(=O)NCCc2ccccc2)nnc1C1CCCCC1 | -6.8% |
| CSc1ccc(NC(=O)Nc2cccn(Cc3ccccc3)c2=O)cc1 | 46.6% |
| O=c1cc(-c2c(F)c(F)c(F)c(F)c2F)oc2c(F)c(F)c(F)c(F)c12 | 98.7% (active) |
| O=S(=O)(NC1CC1)c1cccc(S(=O)(=O)N2CCCC2)c1 | -9.9% |
| Cc1ccc(SCCC(=O)NCCSCc2ccccc2C)cc1 | -35.1% |
| CCOC(=O)Cc1csc(NC(=O)CSc2nc(-c3ccccc3)c(C#N)c(=O)[nH]2)n1 | -50.8% |
| O=c1c2ccccc2cnn1-c1nc2ccccc2[nH]1 | 99.7% (active) |
| O=C(Nc1nc(-c2ccc(Br)cc2)cs1)c1cccnc1 | -26.9% |
| COc1ccccc1Nc1ncnc2sccc12 | -5.2% |
| C=C(C)Cc1c(C)c(C#N)c2[nH]c3ccccc3n2c1=O | 19.2% |
| COc1ccc(-n2nc3c(c2NC(=O)CCCl)CSC3)cc1 | 1.9% |
| Cc1cccc(/C=C2\CCC(=C3SCCCS3)C2=O)c1 | 21.6% |
| Cc1nc(NC(=O)c2ccccc2)sc1C | -84.9% |
| Cc1cc(C)c(S(=O)(=O)N2CCOCC2)c(C)c1N(C)S(=O)(=O)c1ccccc1 | -19.6% |
| Cc1ccc(-c2cc(NC(=O)CCl)n(-c3ccccc3)n2)cc1 | 16% |
| Cc1ccc(C(=O)NC(=S)N2CCN(C)CC2)cc1 | -21.2% |

| Compound | inhibition |
| --- | --- |
| CCN(CC)C(=S)SCC(=O)c1ccccc1 | -25.7% |
| O=C(O)c1cccc(NC(=S)N/N=C/c2ccccn2)c1 | 68.3% (active) |
| CC(=O)n1cc(N(C(=O)CCl)c2ccc(Cl)cc2)c2ccccc21 | 14.2% |
| Cn1c(N)c(C(=O)Nc2c(Cl)cccc2Cl)sc1=S | -11.3% |
| Cc1cc(C)c2c(N)c(C(=O)c3ccc(Cl)cc3)sc2n1 | 6.3% |
| Cc1ccc(Nc2n[nH]c(C)c2[N+](=O)[O-])cc1 | -38.4% |
| O=C(NNC1=Nc2ccccc2SC1)c1ccc(F)cc1 | 18.7% |
| COc1ccccc1NS(=O)(=O)c1ccc2c(c1)NC(=O)C(C)S2 (stereo not drawn) | 49.3% |
| Cc1ccc(S(=O)(=O)N2c3ccccc3OCC2c2ccccc2)cc1 (stereo not drawn) | -19.1% |
| Cn1c(=O)n(C)c2cc(/C=N/NC(=O)c3ccc(Cl)cc3)ccc21 | -11.1% |
| CCOC(=O)N(NC(=O)C(O)(c1ccccc1)c1ccccc1)c1ccccc1 | -25.2% |
| Cc1ccc(NC(=O)/C(C#N)=C/c2ccccc2C(F)(F)F)cc1 | -32.5% |
| CCN(CC(=O)NC1CCS(=O)(=O)C1)S(=O)(=O)c1ccc(F)cc1 (stereo not drawn) | 25.9% |
| CCc1ccc(C(=O)COC(=O)C(CCSC)NC(=O)c2ccccc2)cc1 (stereo not drawn) | 16.6% |
| O=C(COC(=O)Cc1ccc(Cl)cc1)Nc1c(F)cccc1F | -44% |
| Cc1cccc2nc(CSc3ncccc3C(=O)O)cn12 | -32.8% |
| CN1C(=O)C(c2nnc(Nc3cccc4ccccc34)s2)C2CC1(C)Oc1ccccc12 (stereo not drawn) | 3.3% |
| CCCCN(C)Cc1c(C)[nH]c2c(Cl)cccc2c1=O | -15% |
| CCOC(=O)C1(Nc2nccs2)Sc2ccccc2NC1=O (stereo not drawn) | 24.1% |
| COC(=O)C1=C(C)NC(C)=C(C(=O)OC)C1c1ccco1 | -5.8% |
| C=CCSc1nc(C)c(CC=C)c(=O)[nH]1 | -34.6% |
| CCOC(=O)C1CCCN(C(=O)COc2ccccc2F)C1 (stereo not drawn) | -25.1% |
| O=C(Nc1ccccc1C(=O)Nc1cccnc1)c1ccccc1 | -11.8% |
